The results in this text go back to article PMC5540273 (PLoS ONE, 2017).

Among the test systems are AAK1; ABL1-nonphosphorylated; ABL1-phosphorylated; ABL2; ACVR1B; ACVR1; ACVR2A; ACVR2B; ACVRL1.
Conditions in all cases: concentration: 1 μM,replicates: in singlicate; n = 1
The next assay concerns T1, ADCK3.
T1 construct: gene CABC1
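Also: KINOMEscan kinase panel screen.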

Turning to `Cn1ccc2ncnc(Oc3ccc(NC(=O)Nc4cncc(C(F)(F)F)c4)c(Cl)c3)c21`, the “%Inh” value was determined as 0% with AAK1; 92.7% in the assay with ABL1-nonphosphorylated; 35% with ABL1-phosphorylated; 27% in the assay on ABL2; 0% in the assay on ACVR1B; 0% with ACVR1. In addition, the “%Inh” value amounted to 0% in the assay with ACVR2A, 0% in the assay with ACVR2B, 0% with ACVRL1 and 2% in the assay on ADCK3.
For the compound `CC(C(=O)NC1CCN(c2ccnc(Nc3ccc(F)cc3)n2)C1)c1ccc(Cl)cc1` (centres unmarked) [GSK1379713], the “%Inh” value in the assay on AAK1 was found to be 14%; in the assay on ABL1-nonphosphorylated, 0%; in the assay on ABL1-phosphorylated, 0%; in the assay with ABL2, 9%; with ACVR1B, 0%; with ACVR1, 0%. Also, the “%Inh” value in the assay on ACVR2A, with ACVR2B, with ACVRL1 and in the assay with ADCK3 was 0% throughout.
Turning to `Cl.c1ccc(Oc2ccc(Nc3ccnc4cc(-c5ccc(CN6CCNCC6)o5)ccc34)cc2)nc1` [GW567142], the “%Inh” value in the assay on AAK1 was determined as 2%; in the assay with ABL1-nonphosphorylated, 99.7%; with ABL1-phosphorylated it was 84%; in the assay with ABL2, 42%; in the assay on ACVR1B, 0%; with ACVR1, 0%. Also, the “%Inh” value in the assay with ACVR2A is reported as 0%; with ACVR2B, 41%; with ACVRL1 it was 0%; in the assay with ADCK3 it was 0%.
Take `CSc1nccc(-c2c(-c3ccc(F)cc3)ncn2CCCN2CCOCC2)n1.Cl` [SB-217146]: the “%Inh” value was found to be 0% in the assay on AAK1; 35% in the assay on ABL1-nonphosphorylated; 31% with ABL1-phosphorylated; 0% with ABL2; 0% with ACVR1B; 0% in the assay with ACVR1. Besides, the “%Inh” value in the assay with ACVR2A, with ACVR2B, in the assay with ACVRL1 and in the assay on ADCK3 was 0% in each case.
Consider `N#Cc1cccc(C(=O)NC2CCN(c3ccnc(Nc4ccc(F)cc4)n3)C2)c1` (centres unmarked) [GSK1379708], for which the “%Inh” value in the assay on AAK1 is on record as 0%; with ABL1-nonphosphorylated it was 0%; in the assay with ABL1-phosphorylated, 0%; in the assay with ABL2 it was 4%; with ACVR1B, 0%; in the assay with ACVR1 it was 31%. The “%Inh” value in the assay on ACVR2A, with ACVR2B, in the assay with ACVRL1 and in the assay on ADCK3 was 0% throughout.
With `O=C1NCCc2[nH]c(-c3ccncc3)cc21`, the “%Inh” value in the assay on AAK1 worked out at 77%; in the assay with ABL1-nonphosphorylated, 31%; in the assay on ABL1-phosphorylated it was 0%; in the assay on ABL2, 0%; in the assay on ACVR1B it was 40%; in the assay with ACVR1, 14%. Moreover, the “%Inh” value is 40% in the assay with ACVR2A, 70% with ACVR2B, 19% in the assay with ACVRL1 and 33% in the assay on ADCK3.
Consider `Cn1ccc2ncnc(Oc3ccc(NC(=O)Nc4cccc(C(F)(F)F)c4)c(F)c3)c21`, for which the “%Inh” value in the assay with AAK1 is listed as 15%; with ABL1-nonphosphorylated it was 88%; in the assay on ABL1-phosphorylated, 51%; in the assay on ABL2, 29%; in the assay on ACVR1B it was 0%; in the assay on ACVR1, 0%. Further, the “%Inh” value with ACVR2A was determined as 32%; with ACVR2B, 36%; in the assay on ACVRL1 it was 7%; in the assay with ADCK3, 18%.
In the case of `CS(=O)(=O)Nc1ccc(-c2ccnc3[nH]ccc23)cc1` [GSK993273], the “%Inh” value is given as 79% in the assay with AAK1; 0% with ABL1-nonphosphorylated; 1% in the assay with ABL1-phosphorylated; 16% in the assay with ABL2; 0% in the assay with ACVR1B; 3% in the assay on ACVR1. Besides, the “%Inh” value came to 0% with ACVR2A, 0% with ACVR2B, 0% in the assay with ACVRL1 and 12% in the assay on ADCK3.
Turning to `COc1cc2nccc(Nc3ccc(Oc4ccccc4)cc3)c2cc1OC.Cl` [GI261656], the “%Inh” value with AAK1 came out at 6%; with ABL1-nonphosphorylated, 89%; in the assay with ABL1-phosphorylated it was 14%; in the assay with ABL2, 16%; in the assay on ACVR1B it was 0%; with ACVR1, 0%. Moreover, the “%Inh” value with ACVR2A came to 0%; in the assay with ACVR2B it was 0%; in the assay with ACVRL1 it was 0%; in the assay on ADCK3, 5%.
`COC(=O)Nc1nc2cc(Oc3ccc(NC(=O)Nc4cc(C(F)(F)F)ccc4Cl)cc3)ccc2[nH]1.Cl` [GW697465]: the “%Inh” value with AAK1 stood at 0%; with ABL1-nonphosphorylated, 97%; with ABL1-phosphorylated, 32%; with ABL2, 89%; in the assay on ACVR1B it was 0%; with ACVR1, 0%. The “%Inh” value in the assay on ACVR2A amounted to 0%; with ACVR2B, 0%; with ACVRL1 it was 0%; in the assay with ADCK3, 82%.
With `O=C(Nc1cccc(C(F)(F)F)c1)c1cccc(Oc2ccc3nccn3n2)c1`, the “%Inh” value in the assay with AAK1 is recorded as 0%; in the assay with ABL1-nonphosphorylated, 98.5%; in the assay with ABL1-phosphorylated it was 17%; with ABL2, 76%; in the assay with ACVR1B, 0%; in the assay with ACVR1, 0%. The “%Inh” value stood at 24% in the assay on ACVR2A, 8% in the assay on ACVR2B, 0% in the assay on ACVRL1 and 14% in the assay on ADCK3.
In the case of `Cc1ccc2c(-c3ccnc(Nc4ccc(C(F)(F)F)cc4)n3)cnn2n1` [GW819776], the “%Inh” value worked out at 12% in the assay on AAK1; 36% in the assay on ABL1-nonphosphorylated; 28% with ABL1-phosphorylated; 1% with ABL2; 11% in the assay with ACVR1B; 0% with ACVR1. Also, the “%Inh” value was found to be 0% in the assay on ACVR2A, 0% in the assay on ACVR2B, 0% in the assay with ACVRL1 and 5% in the assay with ADCK3.
`CS(=O)c1ccc(-c2coc3ccc(-c4n[nH]c(=O)o4)cc23)cc1` (centres unmarked): the “%Inh” value in the assay with AAK1 was found to be 21%; in the assay on ABL1-nonphosphorylated, 35%; in the assay on ABL1-phosphorylated, 3%; in the assay with ABL2, 0%; with ACVR1B, 14%; in the assay on ACVR1, 0%. For the same compound, the “%Inh” value is 8% in the assay on ACVR2A, 19% in the assay on ACVR2B, 0% with ACVRL1 and 0% in the assay on ADCK3.
Turning to `Cc1ccc(CC(=O)N2CCc3cc(-c4cn(C)c5ncnc(N)c45)ccc32)cc1` [GSK2634758], the “%Inh” value in the assay on AAK1 came to 33%; in the assay on ABL1-nonphosphorylated, 42%; in the assay on ABL1-phosphorylated it was 5%; with ABL2 it was 24%; in the assay on ACVR1B, 20%; in the assay with ACVR1, 0%. The “%Inh” value with ACVR2A is 0%; in the assay on ACVR2B it was 0%; with ACVRL1 it was 0%; in the assay with ADCK3, 6%.
Consider `C[C@@H](Oc1cc(-n2cnc3cc(-c4cnn(C)c4)ccc32)sc1C(N)=O)c1ccccc1Cl` [GSK580432], for which the “%Inh” value came out at 82% in the assay with AAK1; 58% in the assay with ABL1-nonphosphorylated; 63% in the assay with ABL1-phosphorylated; 63% with ABL2; 0% in the assay on ACVR1B; 0% in the assay on ACVR1. Moreover, the “%Inh” value in the assay on ACVR2A is on record as 0%; in the assay on ACVR2B, 25%; in the assay with ACVRL1, 0%; in the assay with ADCK3 it was 13%.
On to `COc1ccc(Nc2nccc(N3CCC(NC(=O)c4cccc(C#N)c4)C3)n2)cc1` (centres unmarked) [GSK1379730], for which the “%Inh” value with AAK1 was found to be 0%; in the assay on ABL1-nonphosphorylated, 0%; in the assay on ABL1-phosphorylated, 0%; in the assay with ABL2, 9%; in the assay on ACVR1B it was 4%; in the assay on ACVR1, 24%. Besides, the “%Inh” value with ACVR2A, in the assay on ACVR2B, in the assay with ACVRL1 and with ADCK3 was 0% throughout.
Consider `CC(C)S(=O)(=O)N1CCN(Cc2ccc3c(c2)nc(NC(=O)c2ccsc2)n3C[C@H](O)c2ccccc2)CC1` [GW635815], for which the “%Inh” value with AAK1 was found to be 38%; with ABL1-nonphosphorylated it was 0%; in the assay with ABL1-phosphorylated, 2%; in the assay with ABL2, 22%; in the assay with ACVR1B it was 15%; with ACVR1, 0%. Further, the “%Inh” value in the assay with ACVR2A, with ACVR2B, with ACVRL1 and with ADCK3 was 0% throughout.
